HepG2 tox = kills HepG2 cells in TGF-b inhibitor counter-screen. HepG2 CAGA-GFP viability, ATP luminescence, 18 h. Potency, µM (top dose mostly 46.1 µM), for inactives: at the highest dose activity change, negative = cytotoxicity, usual class: cytotoxic. actives 0.76% (n = 410,000); further: potency means the concentration at half of the fitted maximal effect
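HepG2 CAGA-GFP cells (1000/well, DMEM with 1% FBS) received compound, then TGF-beta at 500 pg/mL final, and were incubated 18 hours at 37 degrees C. Viability was read by CellTiter-Glo luminescence. Media-only wells were set as complete cell-killing and DMSO as no toxicity.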
TDP1 cell noCPT = qHTS for Inhibitors of human tyrosyl-DNA phosphodiesterase 1 (TDP1): qHTS in cells in absence of CPT. DT40 Tdp1-/- hTDP1 cells, no CPT, ATP luminescence, 48 h. Potency, µM (top dose mostly 46.2 µM), without a hit: at the top dose activity change, negative = growth inhibition, actives largely listed as inhibitors. actives 15% (n = 420,000); further: potency means the concentration at half of the fitted maximal effect; on the % scale 0 is the no-effect control and ±100 the full control effect; nearly all actives have a fitted effect of over 55% in size
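Readout: luminescence from CellTiter-Glo after 30 min in the dark at RT. Cells: DT40 Tdp1-/- with stable hTDP1, 400/well. Exposure: compounds alone, ≥48 hr, 37 °C.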
TGFb SMAD3 inh = inhibitors of TGF-b signaling | Potency, µM (series often up to 46.1 µM), without a hit: at the top dose activity, negative = inhibition, most hits filed as inhibitors | actives 1.2% (n = 410,000) | HepG2 CAGA-GFP TGF-b/SMAD3 reporter, GFP fluorescence, 18 h; TGF-beta stimulated, 500 pg/mL final | AID 588855; further: potency means the concentration at half of the fitted maximal effect; on the % scale 0 is the no-effect control and ±100 the full control effect; nearly all actives have a fitted effect of over 65% in size
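Per well, imaged GFP fluorescence of HEPG2 CAGA-GFP cells gives the signal; cells get compound, then TGF-beta (500 pg/mL final), 18 h at 37 degrees C; %Activity versus -TGF-beta and +DMSO controls.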
DT40 TDP1 CPT = growth inhibition of DT40 Tdp1-/-;hTDP1 cells with camptothecin (screen for TDP1 inhibitors); chicken DT40 Tdp1-/-;hTDP1 cells + 20 nM CPT, ATP luminescence, 48 h; Potency, µM (top dose mostly 46.2 µM), for the others: top-dose activity change, negative = growth inhibition, hits mostly inhibitors; actives 12% (n = 420,000); AID 686979; further: potency means the concentration at half of the fitted maximal effect; on the % scale 0 is the no-effect control and ±100 the full control effect; nearly all actives have a fitted effect of over 55% in size
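Chicken DT40 Tdp1-/- cells stably complemented with human TDP1 were seeded at 400 cells/well in medium containing 20 nM camptothecin, exposed to pin-transferred compounds, and grown at 37 °C for at least 48 hr. Viability was read as ATP luminescence.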
IL1B secr inh = inhibitors of inflammasome signaling (IL-1 beta secretion); THP-1 LPS/ATP IL-1B secretion, AlphaLISA, 16 h; active compounds read low; actives 4.7% (n = 360,000); activity change, % at 57.5 µM; in the data active means activity change below about -50%; inconclusive means mostly about -30% to -49%; further: on the % scale 0 is the no-effect control and ±100 the full control effect
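THP-1 cells pretreated 1 hr with compounds (up to 57.5 uM final), then stimulated with LPS (250 ng/mL final) plus ATP (1.25 mM final); secreted IL-1B measured by AlphaLISA after 16 hr, decreased signal indicating inhibition.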
TDP1 inh = inhibitors of human tyrosyl-DNA phosphodiesterase TDP1. actives 0.28% (n = 350,000). AID 485290. Q9NUW8. Potency, µM (titrated, usually from 130 µM), for inactives: at the highest dose activity change, negative = inhibition, hits mostly inhibitors. recombinant TDP1, AlphaScreen DNA substrate cleavage; further: potency means the concentration at half of the fitted maximal effect; on the % scale 0 is the no-effect control and ±100 the full control effect; nearly all actives have a fitted effect of over 40% in size
Target sequence (Q9NUW8 whole entry, looked up): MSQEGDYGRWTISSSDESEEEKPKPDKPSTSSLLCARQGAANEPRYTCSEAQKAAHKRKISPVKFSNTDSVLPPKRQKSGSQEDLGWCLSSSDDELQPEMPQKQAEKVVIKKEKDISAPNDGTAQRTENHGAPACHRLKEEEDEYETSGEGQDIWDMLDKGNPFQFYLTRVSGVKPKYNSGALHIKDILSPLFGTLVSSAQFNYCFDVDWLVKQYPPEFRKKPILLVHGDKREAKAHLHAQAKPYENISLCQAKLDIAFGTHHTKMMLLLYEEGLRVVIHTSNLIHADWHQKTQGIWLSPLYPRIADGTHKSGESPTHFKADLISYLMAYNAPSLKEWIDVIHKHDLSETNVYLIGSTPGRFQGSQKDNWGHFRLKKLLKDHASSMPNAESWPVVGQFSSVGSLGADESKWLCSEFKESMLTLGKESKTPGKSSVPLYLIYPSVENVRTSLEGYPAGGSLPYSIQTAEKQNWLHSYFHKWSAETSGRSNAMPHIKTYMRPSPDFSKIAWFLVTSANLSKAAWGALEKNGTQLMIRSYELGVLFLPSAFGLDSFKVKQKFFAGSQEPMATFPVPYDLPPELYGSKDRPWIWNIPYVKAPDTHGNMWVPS
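AlphaScreen read-out: signal falls as enzyme removes the 3' tyrosine-FITC from a 5'-biotinylated DNA oligo (15 nM, 5 min, RT). Enzyme was E. coli-made recombinant Tdp1 at 1 nM, exposed to compound for 15 min beforehand; beads 10 ug/ml, 10 min.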
* marks the source's active call; other numbers are inactive results; ? = inconclusive; · = no result given; [ ] = dose if it differs, or a comment. Only some compounds are listed: those with a hit (about 18% of all), similar ones and a draw of the others. Unless noted, the call rests on the fitted dose curve; in most records, active means well fitted curve in the direction sought with a large enough effect; inconclusive means small, poorly fitted or top-dose-only effect, or another doubt; inactive means no such curve, though single readings can be large; an effect the other way counts as inactive or inconclusive.

SMILES | HepG2 tox | TDP1 cell noCPT | TGFb SMAD3 inh | DT40 TDP1 CPT | IL1B secr inh | TDP1 inh
COc1ccc(OC)c(NC(=O)c2cn3c4c(ccc(Cl)c4c2=O)OC(C)C3)c1 (stereo not drawn) | 8% | -17% | 35% | 18% | · | -6%
CCCn1nc(NC(=O)c2cccs2)c2cc3cc(OC)ccc3nc21 | 7% | 12µM* | ? | 13µM* | -18 | ·
Cc1cc(C(=O)CCl)c(C)n1Cc1ccco1 | -26% | 2.6µM* | ? | 2.6µM* | -97* | -6%
CCOC(=O)N1CCN(C(C(=O)NC2CCCC2)c2cccc(OC)c2OC)CC1 (stereo not drawn) | · | -19% | · | 4% | 0 | ·
COc1ccc2nc(SCC(=O)NC3CCCCC3C)[nH]c2c1 (stereo not drawn) | -5% | 9.2µM* | -16% | 16µM* | 0 | 1%
CC(=O)c1cccc(NC(=O)CSc2nc(=O)n(Cc3cccnc3)c3c2CCC3)c1 | 0% | -2% | 3% | -7% | · | 3%
CCCCN(CC)C(=O)c1nn(-c2ccc(OC)cc2)c(=O)c2c1c1ccccc1n2C | -35% | 23µM* | ? | ? | · | -2%
CC[N+](CC)(CC)CCOc1ccc(/C=C/c2ccccc2)cc1 | 0% | 2.6µM* | -9% | 4.6µM* | 27 | 6%
O=C(c1cccc([N+](=O)[O-])c1)N1CCN(C/C=C/c2ccccc2)CC1 | 7% | ? | ? | -12% | · | -11%
COc1ccc(C(CNC(=O)Cc2ccccc2Cl)N2CCCCC2)cc1 (stereo not drawn) | -1% | -4% | -8% | -16% | -52* | -9%
CC(C)OCC(O)CN1CCC(Cc2ccccc2)CC1 (stereo not drawn) | -18% | -5% | -3% | 6% | 5 | 1%
O=C(NNC(=S)Nc1ccccc1)c1cc(-c2cccnc2)nc2ccccc12 | 21% | -14% | 4% | -21% | -7 | 9%
CC(=O)c1ccc(NC(=O)c2ccc(-c3ccc(Cl)cc3)o2)cc1 | -102% | ? | ? | ? | · | 0%[12.3 µM]
CCO/C(C)=N/n1c2nc3ccccc3nc2c2c(=O)n(Cc3ccccc3Cl)c(C)nc21 | -17% | 26µM* | -9% | ? | ? | -2%
COc1ccccc1N1CCN(S(=O)(=O)c2ccc(-c3cnc(C4CC4)o3)cc2)CC1 | -12% | 21µM* | ? | ? | 28 | 1%
Cc1ccccc1-n1ncc2c1CC(C)(C)CC2NC(=O)CSc1ccncc1 (stereo not drawn) | -48% | 16µM* | -6% | ? | -9 | 4%
O=C(NCc1cc(F)ccc1F)C1CCC(=O)N(C2CCCCCC2)C1 (stereo not drawn) | -3% | ? | -1% | 19% | -13 | 4%
COc1ccc(C2C=C3CN(C(=O)OC(C)(C)C)S(=O)(=O)C3CC2OC(=O)c2cccc(C)c2)cc1 (stereo not drawn) | 15% | · | -1% | · | · | 8%
O=S1(=O)C[C@@H](N2CCN(CC3CC3)CC2)[C@H](COCc2ccccc2)N1 | 8% | -13% | 1% | -19% | 6 | ·
Cc1ccc(C(=O)O)c(C(=O)Nc2nc3ccccc3s2)c1 | 4% | 30% | 2% | 5% | 12 | ·
COc1cc(/C=C2\SC(N)=NC2=O)ccc1OCC(=O)Nc1ccc(C)cc1 | 1% | 1.5µM* | -2% | 1.5µM* | -103* | -11%
COc1ccc(C(=O)OCC(=O)c2c(N)n(C)c(=O)n(C)c2=O)c(OC)c1OC | -14% | 7% | 1% | 1% | 13 | 0%
O=C(NNC(=O)c1cc(-c2ccc(Cl)cc2Cl)nc2ccccc12)Nc1ccccc1 | -46% | 21µM* | ? | ? | -64* | 4%
O=C(NCc1n[nH]c(=S)n1-c1ccc(Cl)c(Cl)c1)c1ccc(S(=O)(=O)N2CCOCC2)cc1 | 18% | -6% | 34% | -8% | -5 | 5%
COCCN=C1NN=C(c2cc(C)n(CC3CCCO3)c2C)CS1 (stereo not drawn) | 2% | ? | 16% | ? | -9 | 0%
SMILES | HepG2 tox | TDP1 cell noCPT | TGFb SMAD3 inh | DT40 TDP1 CPT | IL1B secr inh | TDP1 inh
Oc1ccc(C[C@H]2CNCCN2CC2(c3ccccc3)CC2)cc1 | -13% | ? | -1% | 21µM* | -61* | -7%
CCCCCC(=O)N1C[C@H](n2cc(C3CC3)nn2)[C@@H](O)C[C@@H]1c1ccccc1 | -2% | ? | 4% | -29% | 12 | ·
NC(=O)CCCn1c(C(=O)c2cc(Cl)c(N)c(Cl)c2)c2ccc(C(F)(F)F)cc2[n+]1[O-] | -3% | 18µM* | -22% | ? | -16 | 5%
CCOC(=O)c1cc(/C(C)=N/OC(=O)c2ccc(C(C)(C)C)cc2)on1 | -51% | 16µM* | -21% | ? | 16 | -1%
CCc1c(C)nc2[nH]nc(-c3ccccc3)n2c1=O | 12% | ? | 18% | ? | 28 | 7%
CCOc1ccc(CNC(=O)c2ccccc2NC(=O)c2nsc3ccccc23)cc1 | -3% | 18µM* | ? | 21µM* | · | 3%
CCN(CC(=O)Nc1ccccc1Br)Cc1nc2ccccc2c(=O)[nH]1 | -35% | ? | 5% | ? | -9 | 6%
COC(=O)C1=C(O)/C(=C\c2cc(C)n(-c3ccccc3C)c2C)N=C1C | 3% | ? | -3% | 29µM* | -26 | 7%
O=C(Nc1ccc(C(F)(F)F)cc1)C1CCCCN1S(=O)(=O)c1ccccc1 (stereo not drawn) | -9% | 29µM* | ? | 9.2µM* | -24 | -7%[56.1 µM]
CCN(CC)c1nc(C)nc2c1cnn2CCc1ccccc1 | -33% | 15µM* | -7% | ? | ? | -1%
CCc1ccc2[nH]c(=O)c(CN(CCN(C)C)C(=O)Nc3ccccc3)cc2c1 | -13% | ? | 26% | ? | -59* | 6%
COc1ccccc1Cc1c(-c2ccccc2)nc2ccc(Br)cn12 | -25% | 13µM* | ? | 15µM* | 25 | ·
O=C1C(=O)c2ccccc2C(O)=C1CCCCl | 2µM* | 4.1µM* | 2.5µM* | 5.8µM* | -67* | -5%
COc1ccc(Cc2nc(N)nc(N)n2)cc1 | 0% | -1% | 0% | 1% | 12 | -1%
COc1cccc(OC)c1C(=O)N1CCN(C(=O)c2ccc(-c3ccccc3)cc2)CC1 | -1% | -17% | -3% | ? | -18 | 5%
COCCNC(=O)c1ccc(C2SCC(=O)N2CCc2ccccc2)cc1 (stereo not drawn) | 1% | -2% | -8% | -23% | 48 | ·
COCCCNC(=O)c1ccc(Cn2c(=O)c3ccccc3n(Cc3c(C)cc(C)cc3C)c2=O)cc1 | 0% | -2% | -7% | -7% | · | 1%

Bioassay records as filed in PubChem.
